The source of these data is PubChem BioAssay (Tox21).

Assay [1] is described as follows: Caspase-3/7 induction in HepG2 cells by small molecules, qHTS assay (AID 1346978). Also: nearly all actives have a fitted effect of over 15% in size. Also: potency is read from the fitted curve at half-maximal effect. Summed up:
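Caspase-3/7 induction was measured by Caspase-Glo 3/7 luminescence (30 min, room temperature) after a 17 hr compound exposure of wild-type HepG2 cells seeded at 2,000 per well and pre-incubated 5 hr.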
In general terms: Quantitative high-throughput screening tests each substance at several concentrations.

Assay [2] in a line: Caspase-3/7 induction in CHO-K1 cells by small molecules, qHTS cell viability counter screen (AID 1346979). Also: nearly all actives have a fitted effect of over 35% in size. Also: potency is read from the fitted curve at half-maximal effect. In a few lines: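 Wild-type CHO-K1 cells (1,500/well) treated with compound after 5 h plating; after 16 h at 37C, viability read as CellTiter-Fluor fluorescence following 1 h reagent incubation, in the same wells as the caspase read.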
Assay [3] in a line: Caspase-3/7 induction in CHO-K1 cells by small molecules, qHTS assay (AID 1346980). Also: nearly all actives have a fitted effect of over 15% in size. In a few lines: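 Luminescent Caspase-Glo 3/7 read (30min, room temperature) quantified apoptosis induction. Cells were wild-type CHO-K1, treated with compound for 17hr at 37 C and 5% CO2.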
The nature of assay [4]: Caspase-3/7 induction in HepG2 cells by small molecules, qHTS cell viability counter screen (AID 1346981). Also: series mostly up to about 92 µM; nearly all actives have a fitted effect of over 30% in size. Summed up: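 Viability determined by CellTiter-Fluor fluorescence in HepG2 wells also used for the luminescent Caspase-Glo 3/7 read. Compounds were present for 16 hr at 37 C, 5% CO2 before reagent addition.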
Assay [5] addresses Nuclear receptor subfamily 1 group I member 2 (Homo sapiens) (UniProt O75469). Briefly: Human pregnane X receptor (PXR) small molecule agonists, qHTS assay (AID 1346982). Also: nearly all actives have a fitted effect of over 35% in size. Also: potency is read from the fitted curve at half-maximal effect. Summed up:
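Compound-induced hPXR transactivation of a CYP3A4 luciferase reporter was scored in HepG2 PXR-Luc cells over 24 hr at 37 C, 5% CO2, by luminescence.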

Assay [6] addresses Cytochrome P450 2D6 (Homo sapiens) (UniProt P10635). The assay can be described thus: Cytochrome P450 Family 2 Subfamily D Member 6 (CYP2D6) small molecule antagonists: luciferase reporter qHTS assay (AID 1671196). Also: nearly all actives have a fitted effect of over 50% in size. Also: potency is read from the fitted curve at half-maximal effect. In a few lines: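 Each well received CYP2D6 with its proluciferin substrate and chemical, sat 10 min, then got NADPH regeneration solution for 1 h at room temperature. Luminescence in RLU served as the activity measure.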

The target of assay [7] is Cytochrome P450 2C19 (Homo sapiens) (UniProt P33261). Briefly: Cytochrome P450 Family 2 Subfamily C Member 19 (CYP2C19) small molecule antagonists: luciferase reporter qHTS assay (AID 1671197). Also: nearly all actives have a fitted effect of over 65% in size. Also: potency is read from the fitted curve at half-maximal effect. Summed up:
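Relative luminescence units recorded 20 min after the detection reagent stopped a 1 h, 37C CYP2C19 reaction on proluciferin substrate, which was started by NADPH regeneration following 10 min room-temperature compound preincubation; ketoconazole positive control.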

The target in assay [8] is Cytochrome P450 2C9 (Homo sapiens) (UniProt P11712). Briefly: Cytochrome P450 Family 2 Subfamily C Member 9 (CYP2C9) small molecule antagonists: luciferase reporter qHTS assay (AID 1671198). Also: nearly all actives have a fitted effect of over 50% in size. Also: potency is read from the fitted curve at half-maximal effect. In a few lines:
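Enzyme-substrate mix preincubated with compound 10 min at room temperature; reaction started with NADPH regeneration solution, 1 h 37C. Luminescent luciferin product read after 20 min detection reagent.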

Assay [9] addresses Voltage-gated inwardly rectifying potassium channel KCNH2 (Homo sapiens) (UniProt Q12809). Briefly: Human Ether-a-go-go-Related Gene (hERG) channel small molecule antagonists: fluorescence cell-based qHTS assay (AID 1671200).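 Also: hERG-expressing U2OS cells given a thallium stimulus after FluxOR II dye loading; series mostly up to about 77 µM; nearly all actives have a fitted effect of over 50% in size.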 Summed up: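 hERG-U2OS cells plated overnight at 37 C, loaded with FluxOR II dye 1 h at RT in dark; after 10 min, thallium stimulus added. Fluorescence (480/540 nm) read kinetically for 2 min at 1 s intervals.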

Assay [10] concerns the target Cytochrome P450 3A4 (Homo sapiens) (UniProt P08684). Briefly: Cytochrome P450 Family 3 Subfamily A Member 4 (CYP3A4) small molecule antagonists: luciferase reporter qHTS assay (AID 1671201). Also: nearly all actives have a fitted effect of over 50% in size. Also: potency is read from the fitted curve at half-maximal effect. Summed up: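 P450-Glo CYP3A4 luminescent assay: compounds preincubated 10 min at room temperature with enzyme and proluciferin substrate, NADPH regeneration added, 1 h room-temperature reaction, stopped with luciferin detection reagent; luminescence read after 20 min. Ketoconazole positive control.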
In general terms: In a reporter assay the amount or activity of a reporter protein is the signal.

Assay [11] has as its target Cytochrome P450 1A2 (Homo sapiens) (UniProt P05177). Briefly: Cytochrome P450 Family 1 Subfamily A Member 2 (CYP1A2) small molecule antagonists: luciferase reporter qHTS assay (AID 1671199). Also: nearly all actives have a fitted effect of over 50% in size. Also: potency is read from the fitted curve at half-maximal effect. Summed up: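 Enzymatic CYP1A2 assay, human, luminescent: 10 min compound–enzyme–substrate preincubation, 1 h NADPH-dependent turnover, 20 min detection step, room temperature throughout. Reduced light indicates lower CYP1A2 activity.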

The target of assay [12] is Nuclear receptor subfamily 1 group I member 2 (Homo sapiens) (UniProt O75469). The assay can be described thus: Human pregnane X receptor (PXR) activation by small molecules, qHTS assay (AID 1346985). Also: nearly all actives have a fitted effect of over 40% in size. Also: potency is read from the fitted curve at half-maximal effect. In a few lines: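 DPX-2 cells (HepG2 co-transfected with a PXR response element and a CYP3A4-promoter luciferase construct) were seeded at 2,000 per well, rested 5 hr at 37C, then exposed to DMSO-dissolved compounds for 24 hr. Activation was read as luciferase luminescence.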

Assay [13] shares this target. Briefly: CYP3A4 induction through human pregnane X receptor (PXR) by small molecules, qHTS assay (AID 1346984). Also: nearly all actives have a fitted effect of over 40% in size. Summed up: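 Readings come from a luciferase reporter: DPX-2 cells, which are HepG2 cotransfected with PXR and a CYP3A4-promoter construct, were exposed to test compounds for 24 h at 37C before One-Glo detection.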

Where “and” joins values, the source holds several entries; their conditions need not be identical. Equal entries are not always repeated. Results filed as inconclusive are left out. The source holds several records for some structures; these can differ, active in one and inactive in another. Calls of active or inactive are those of the source. Calls follow the shape of the dose curve; as a rule, active = well fitted curve in the direction sought with a large enough effect in the repeat runs; inconclusive = weak or mixed curves; inactive = no such curve, though single readings can be large; an effect the other way counts as inactive or inconclusive.

Cytochrome P450 3A4 (Homo sapiens), sequence (P08684 whole entry, looked up): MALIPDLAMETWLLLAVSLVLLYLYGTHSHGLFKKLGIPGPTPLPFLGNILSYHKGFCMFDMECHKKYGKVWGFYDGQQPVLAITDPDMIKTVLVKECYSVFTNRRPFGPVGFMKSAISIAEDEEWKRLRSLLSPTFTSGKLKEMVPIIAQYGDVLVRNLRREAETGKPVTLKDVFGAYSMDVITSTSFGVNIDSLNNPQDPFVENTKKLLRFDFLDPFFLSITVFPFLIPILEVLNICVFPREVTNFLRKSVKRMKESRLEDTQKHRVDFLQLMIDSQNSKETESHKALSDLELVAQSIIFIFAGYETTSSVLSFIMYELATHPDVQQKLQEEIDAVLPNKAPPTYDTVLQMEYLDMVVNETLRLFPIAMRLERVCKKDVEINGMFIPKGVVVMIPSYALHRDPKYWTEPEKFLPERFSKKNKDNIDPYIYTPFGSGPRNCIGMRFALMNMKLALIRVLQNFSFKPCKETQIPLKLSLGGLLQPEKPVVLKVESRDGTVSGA
Nuclear receptor subfamily 1 group I member 2 (Homo sapiens), sequence (O75469 whole entry, looked up): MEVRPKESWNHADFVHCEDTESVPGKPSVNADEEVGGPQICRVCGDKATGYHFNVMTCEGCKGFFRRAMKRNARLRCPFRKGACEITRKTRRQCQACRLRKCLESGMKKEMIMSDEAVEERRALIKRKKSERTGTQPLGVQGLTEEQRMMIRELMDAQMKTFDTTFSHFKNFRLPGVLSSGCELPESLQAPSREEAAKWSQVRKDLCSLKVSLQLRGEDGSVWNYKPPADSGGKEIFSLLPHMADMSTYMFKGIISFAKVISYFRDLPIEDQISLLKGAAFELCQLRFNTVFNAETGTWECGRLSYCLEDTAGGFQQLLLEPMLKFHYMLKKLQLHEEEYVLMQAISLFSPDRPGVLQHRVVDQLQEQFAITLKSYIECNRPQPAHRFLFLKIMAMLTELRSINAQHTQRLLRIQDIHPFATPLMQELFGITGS
Voltage-gated inwardly rectifying potassium channel KCNH2 (Homo sapiens), sequence (Q12809 whole entry, looked up): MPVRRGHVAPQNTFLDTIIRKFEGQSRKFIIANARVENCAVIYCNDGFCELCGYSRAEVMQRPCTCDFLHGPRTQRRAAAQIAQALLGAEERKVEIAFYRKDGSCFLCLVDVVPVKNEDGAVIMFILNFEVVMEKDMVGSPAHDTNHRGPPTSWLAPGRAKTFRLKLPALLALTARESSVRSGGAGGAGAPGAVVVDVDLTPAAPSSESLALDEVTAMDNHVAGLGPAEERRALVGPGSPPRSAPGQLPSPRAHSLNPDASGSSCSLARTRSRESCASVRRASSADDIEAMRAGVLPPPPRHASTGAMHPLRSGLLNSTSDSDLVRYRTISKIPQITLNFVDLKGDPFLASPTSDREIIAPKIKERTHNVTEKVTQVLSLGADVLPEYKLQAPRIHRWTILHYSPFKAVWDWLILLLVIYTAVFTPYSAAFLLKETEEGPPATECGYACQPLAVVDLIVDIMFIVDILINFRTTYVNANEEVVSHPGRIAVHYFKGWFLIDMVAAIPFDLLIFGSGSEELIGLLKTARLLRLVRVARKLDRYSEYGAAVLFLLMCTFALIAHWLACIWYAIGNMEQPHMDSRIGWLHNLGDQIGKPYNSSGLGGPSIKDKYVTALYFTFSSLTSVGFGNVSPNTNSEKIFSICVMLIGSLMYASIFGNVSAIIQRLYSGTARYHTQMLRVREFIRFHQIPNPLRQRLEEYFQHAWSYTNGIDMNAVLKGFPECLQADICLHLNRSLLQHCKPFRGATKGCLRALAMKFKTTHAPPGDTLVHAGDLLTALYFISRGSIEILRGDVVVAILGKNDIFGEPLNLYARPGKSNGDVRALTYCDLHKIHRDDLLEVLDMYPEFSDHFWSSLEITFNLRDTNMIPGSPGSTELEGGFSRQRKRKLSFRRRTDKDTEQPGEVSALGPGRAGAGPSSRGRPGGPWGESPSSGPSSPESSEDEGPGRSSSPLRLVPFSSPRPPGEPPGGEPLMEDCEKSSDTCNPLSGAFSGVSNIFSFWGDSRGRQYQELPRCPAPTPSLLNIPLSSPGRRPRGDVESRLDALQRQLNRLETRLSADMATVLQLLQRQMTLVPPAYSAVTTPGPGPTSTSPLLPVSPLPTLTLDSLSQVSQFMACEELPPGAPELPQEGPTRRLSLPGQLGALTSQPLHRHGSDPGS
Cytochrome P450 1A2 (Homo sapiens), sequence (P05177 whole entry, looked up): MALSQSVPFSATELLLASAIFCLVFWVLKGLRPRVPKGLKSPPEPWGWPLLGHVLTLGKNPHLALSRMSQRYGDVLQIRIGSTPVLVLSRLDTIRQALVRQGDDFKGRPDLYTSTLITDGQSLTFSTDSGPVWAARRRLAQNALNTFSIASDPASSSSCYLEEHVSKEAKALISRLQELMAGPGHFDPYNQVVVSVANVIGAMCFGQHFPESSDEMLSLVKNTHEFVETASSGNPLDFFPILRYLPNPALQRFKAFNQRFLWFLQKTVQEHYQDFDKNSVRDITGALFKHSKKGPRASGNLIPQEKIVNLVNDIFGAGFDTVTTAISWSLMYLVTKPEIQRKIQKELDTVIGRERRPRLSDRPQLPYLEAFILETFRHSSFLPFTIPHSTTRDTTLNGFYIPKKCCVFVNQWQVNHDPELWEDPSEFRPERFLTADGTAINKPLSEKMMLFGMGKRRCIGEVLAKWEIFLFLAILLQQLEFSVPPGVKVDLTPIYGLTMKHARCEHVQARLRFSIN
Cytochrome P450 2C19 (Homo sapiens), sequence (P33261 whole entry, looked up): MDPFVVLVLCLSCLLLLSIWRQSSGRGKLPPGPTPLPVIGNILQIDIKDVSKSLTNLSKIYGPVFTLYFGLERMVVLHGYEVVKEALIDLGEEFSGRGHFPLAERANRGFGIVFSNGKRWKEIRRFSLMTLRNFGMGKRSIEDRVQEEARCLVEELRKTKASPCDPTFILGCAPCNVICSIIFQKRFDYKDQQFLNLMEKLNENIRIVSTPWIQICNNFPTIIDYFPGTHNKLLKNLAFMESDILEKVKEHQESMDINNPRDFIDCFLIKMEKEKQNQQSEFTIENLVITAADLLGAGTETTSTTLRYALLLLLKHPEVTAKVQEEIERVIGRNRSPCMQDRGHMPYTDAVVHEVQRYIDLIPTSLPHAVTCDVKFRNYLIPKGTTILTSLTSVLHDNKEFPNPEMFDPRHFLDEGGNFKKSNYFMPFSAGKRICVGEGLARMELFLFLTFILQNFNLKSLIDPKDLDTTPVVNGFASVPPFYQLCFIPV
Cytochrome P450 2D6 (Homo sapiens), sequence (P10635 whole entry, looked up): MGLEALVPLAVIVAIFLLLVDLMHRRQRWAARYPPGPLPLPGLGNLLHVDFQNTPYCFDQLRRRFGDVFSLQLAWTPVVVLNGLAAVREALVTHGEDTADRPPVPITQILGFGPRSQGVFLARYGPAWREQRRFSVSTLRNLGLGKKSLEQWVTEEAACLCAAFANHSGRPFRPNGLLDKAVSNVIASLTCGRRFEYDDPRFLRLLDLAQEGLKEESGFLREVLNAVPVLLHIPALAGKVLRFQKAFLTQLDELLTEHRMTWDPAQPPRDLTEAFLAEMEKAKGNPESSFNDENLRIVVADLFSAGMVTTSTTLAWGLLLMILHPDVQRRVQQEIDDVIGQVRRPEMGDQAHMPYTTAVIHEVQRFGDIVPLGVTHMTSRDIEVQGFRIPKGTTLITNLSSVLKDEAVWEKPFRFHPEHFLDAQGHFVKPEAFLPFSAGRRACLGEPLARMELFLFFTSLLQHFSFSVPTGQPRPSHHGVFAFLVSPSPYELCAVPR
Cytochrome P450 2C9 (Homo sapiens), sequence (P11712 whole entry, looked up): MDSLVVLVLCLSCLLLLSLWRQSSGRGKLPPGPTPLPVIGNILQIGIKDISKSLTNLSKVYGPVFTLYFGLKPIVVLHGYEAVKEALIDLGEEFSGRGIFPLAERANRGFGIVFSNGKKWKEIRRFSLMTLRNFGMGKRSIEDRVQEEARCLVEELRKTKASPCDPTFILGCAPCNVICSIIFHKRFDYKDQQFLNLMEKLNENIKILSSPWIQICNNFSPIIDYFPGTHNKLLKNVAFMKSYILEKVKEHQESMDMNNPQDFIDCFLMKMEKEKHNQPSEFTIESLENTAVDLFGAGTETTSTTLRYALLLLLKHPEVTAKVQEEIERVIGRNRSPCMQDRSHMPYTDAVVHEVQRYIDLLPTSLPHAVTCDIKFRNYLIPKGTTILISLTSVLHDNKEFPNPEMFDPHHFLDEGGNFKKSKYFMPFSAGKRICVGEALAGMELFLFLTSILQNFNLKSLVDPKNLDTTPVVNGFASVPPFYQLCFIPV

Regarding `COC(=O)CCC(=O)OC`, the Potency result in assay [1], in [2], in assay [3], in assay [4], in assay [6] and in assay [7] was “inactive” throughout. The Potency result in [8], in assay [9] and in assay [10] was “inactive” each time. Also, the Potency in [5] was 56 µM (active) and inactive.
Take `CC(=O)CC/C=C(\C)CCC=C(C)C`: the Potency entry in [1], in assay [2], in [3], in assay [4], in assay [6] and in [9] was “inactive” throughout. Besides, the Potency result in [5] was “inactive and 54.5 µM (active)”; in assay [7] it was “inactive and 39.9 µM (active)”; in [8] it was “inactive and 35.6 µM (active)”; in assay [11] it was “inactive and 39.9 µM (active)”; in assay [10] it was “inactive and 17.8 µM (active)”.
Regarding `Cc1ccc(C)c(O)c1C`, the Potency entry in assay [1], in [2], in assay [3], in [4], in assay [5] and in assay [6] was “inactive” in each case. The Potency result in assay [7], in assay [9] and in assay [10] was “inactive” in each case. Also, in [11], the Potency is 28.1 µM (active) and 28.3 µM (active).
On to `CC(C)OB(OC(C)C)OC(C)C`, for which the Potency entry in assay [1], in [2], in assay [3], in [4], in assay [5] and in assay [6] was “inactive” in each case. Moreover, the Potency result in assay [8], in [11], in assay [9] and in assay [10] was “inactive” throughout. Moreover, the Potency in assay [7] is 40 µM (active) and inactive.
In the case of `Cc1ccc2c(n1)Oc1ccc(C(C)C(=O)OCC(=O)N(C)C)cc1C2` (centres undefined), the Potency entry in assay [1], in assay [2], in assay [3], in [4], in [11] and in assay [9] was “inactive” each time. The Potency result in assay [10] is “inactive”. Further, the Potency was 21.1 µM (active) and 11.9 µM (active) in [5]; 38.9 µM (active) in assay [6]; 17.4 µM (active) in assay [7]; 21.9 µM (active) in assay [8].
`O=C=Nc1ccc(Cc2ccc(N=C=O)cc2)cc1`: the Potency entry in assay [1], in [2], in assay [3], in assay [4], in [6] and in [11] was “inactive” throughout. For the same compound, in [9], the Potency entry was “inactive”. The Potency in assay [8] is 6.98 µM (active).
`O=C(/C=C/C=C/c1ccc2c(c1)OCO2)N1CCCCC1`: the Potency entry in assay [1], in [3], in assay [4] and in assay [9] was “inactive” in each case. The Potency is 10.9 µM (active) in assay [5]; 63.4 µM (active) and 44.8 µM (active) in [6]; 12.7 µM (active) and 35.6 µM (active) in [8]; 28.3 µM (active) and 22.4 µM (active) in [11].
As to `c1ccc2c(c1)c1cccc3ccc4cccc2c4c31`, the Potency result in assay [1], in assay [2], in assay [3], in [4], in [5] and in assay [8] was “inactive” in each case. Also, the Potency entry in [9] and in assay [10] was “inactive” each time. The Potency is 88.8 µM (active) and inactive in assay [7]; 112 nM (active) and 20 nM (active) in assay [11].
On to `Cc1ncc[nH]1`, for which the Potency entry in [1], in assay [2], in [3], in assay [4], in assay [6] and in assay [8] was “inactive” in each case. In addition, the Potency result in assay [11] and in [9] was “inactive” each time. Further, the Potency in assay [7] was 39.8 µM (active) and inactive.
On to `O=P(O)(O)O`, for which the Potency entry in [1], in assay [2], in assay [3], in [4] and in [9] was “inactive” throughout.
Turning to `OC(CCl)CCl`, the Potency entry in [1], in assay [2], in [3], in assay [4], in [5] and in assay [6] was “inactive” each time. Besides, the Potency result in assay [7], in assay [8], in [9] and in assay [10] was “inactive” each time.
With `CN(C)C(=N)N=C(N)N`, the Potency result in assay [2], in [3] and in assay [4] was “inactive” throughout.
Take `CC(C)=CCCC(C)CCO` (centres undefined): the Potency entry in [1], in [2], in [3], in [4], in assay [5] and in [6] was “inactive” throughout. Moreover, the Potency result in [8] and in [9] was “inactive” each time. In addition, the Potency result was “inactive and 50.2 µM (active)” in [7]; “inactive and 39.9 µM (active)” in assay [10].
Take `COc1cc([C@@H]2c3cc4c(cc3[C@H](O)[C@H]3COC(=O)[C@H]23)OCO4)cc(OC)c1OC`: the Potency entry in [1], in assay [3], in assay [6] and in assay [9] was “inactive” each time. Further, the Potency in assay [2] is 8.6 nM (active) and 21.1 nM (active); in assay [5], 0.0485 µM (active); in assay [12] it was 14.1 µM (active); in assay [8], 2.83 µM (active) and 2.19 µM (active); in assay [11], 35.6 µM (active).
`CCCCOCCOCCOCCO`: the Potency entry in [1], in [2], in assay [3], in [4], in assay [5] and in [6] was “inactive” in each case. The Potency result in assay [7], in assay [8], in assay [9] and in [10] was “inactive” in each case.
Regarding `O=C(Nc1ccc(Cl)cc1)Nc1ccc(Cl)c(Cl)c1`, the Potency entry in assay [1], in [3], in [13], in [12], in assay [6] and in [9] was “inactive” throughout. For the same compound, the Potency entry in assay [10] was “inactive”. Also, the Potency in assay [2] was 19.2 µM (active) and 17.2 µM (active) and 18.8 µM (active); in assay [5] it was 7.66 µM (active); in assay [7], 5 µM (active) and 7.1 µM (active) and 8.71 µM (active); in [8] it was 5 µM (active) and 5.64 µM (active) and 4.9 µM (active); in assay [11], 17.8 µM (active) and 22.4 µM (active) and 17.4 µM (active).
Regarding `O=[N+]([O-])c1ccc2c(c1)Cc1ccccc1-2`, the Potency result in assay [1], in assay [3], in assay [4], in assay [6], in [9] and in [10] was “inactive” in each case. Moreover, the Potency in assay [5] is 48.5 µM (active) and 54.5 µM (active); in assay [7], 22.4 µM (active) and 20 µM (active); in assay [11], 2 µM (active) and 8.94 µM (active).
Take `CN(C)CCC=C1c2ccccc2CCc2ccccc21`: the Potency in assay [1] is 68.6 µM (active) and inactive; in assay [2] it was 61.1 µM (active); in [5], 19.3 µM (active) and inactive; in assay [6], 2.52 µM (active) and 5.64 µM (active) and 5.49 µM (active); in assay [7] it was 7.97 µM (active) and 31.7 µM (active). The Potency result in assay [3], in assay [4], in assay [8], in [11] and in [10] was “inactive” in each case.
As to `Cc1c(OCC(F)(F)F)ccnc1CS(=O)c1nc2ccccc2[nH]1` (centres undefined), the Potency result in [1], in assay [3], in [4] and in assay [9] was “inactive” in each case. Besides, the Potency in assay [6] is 2.83 µM (active) and 1.23 µM (active); in assay [7] it was 5.64 µM (active) and 3.89 µM (active); in assay [8] it was 35.6 µM (active) and 12.3 µM (active); in assay [11], 31.7 µM (active) and 13.8 µM (active).
